Measurements taken from publication PMC4336329 (PLoS ONE, 2015).
The whole screen tested about 310,000 compounds, of which about 2,200 (0.71%) showed an effect of 50% or more. Effects have a minus sign here. This is one part of a sample in which strong results are shown more often than they occur.

What follows are compounds tested against human ether-à-go-go-related gene (hERG) potassium channel (human, UniProt Q12809) (assay: primary screen, population patch clamp on CHO cells stably expressing hERG; higher = less effect of the substance).
human ether-à-go-go-related gene (hERG) potassium channel, sequence (Q12809 whole entry, looked up): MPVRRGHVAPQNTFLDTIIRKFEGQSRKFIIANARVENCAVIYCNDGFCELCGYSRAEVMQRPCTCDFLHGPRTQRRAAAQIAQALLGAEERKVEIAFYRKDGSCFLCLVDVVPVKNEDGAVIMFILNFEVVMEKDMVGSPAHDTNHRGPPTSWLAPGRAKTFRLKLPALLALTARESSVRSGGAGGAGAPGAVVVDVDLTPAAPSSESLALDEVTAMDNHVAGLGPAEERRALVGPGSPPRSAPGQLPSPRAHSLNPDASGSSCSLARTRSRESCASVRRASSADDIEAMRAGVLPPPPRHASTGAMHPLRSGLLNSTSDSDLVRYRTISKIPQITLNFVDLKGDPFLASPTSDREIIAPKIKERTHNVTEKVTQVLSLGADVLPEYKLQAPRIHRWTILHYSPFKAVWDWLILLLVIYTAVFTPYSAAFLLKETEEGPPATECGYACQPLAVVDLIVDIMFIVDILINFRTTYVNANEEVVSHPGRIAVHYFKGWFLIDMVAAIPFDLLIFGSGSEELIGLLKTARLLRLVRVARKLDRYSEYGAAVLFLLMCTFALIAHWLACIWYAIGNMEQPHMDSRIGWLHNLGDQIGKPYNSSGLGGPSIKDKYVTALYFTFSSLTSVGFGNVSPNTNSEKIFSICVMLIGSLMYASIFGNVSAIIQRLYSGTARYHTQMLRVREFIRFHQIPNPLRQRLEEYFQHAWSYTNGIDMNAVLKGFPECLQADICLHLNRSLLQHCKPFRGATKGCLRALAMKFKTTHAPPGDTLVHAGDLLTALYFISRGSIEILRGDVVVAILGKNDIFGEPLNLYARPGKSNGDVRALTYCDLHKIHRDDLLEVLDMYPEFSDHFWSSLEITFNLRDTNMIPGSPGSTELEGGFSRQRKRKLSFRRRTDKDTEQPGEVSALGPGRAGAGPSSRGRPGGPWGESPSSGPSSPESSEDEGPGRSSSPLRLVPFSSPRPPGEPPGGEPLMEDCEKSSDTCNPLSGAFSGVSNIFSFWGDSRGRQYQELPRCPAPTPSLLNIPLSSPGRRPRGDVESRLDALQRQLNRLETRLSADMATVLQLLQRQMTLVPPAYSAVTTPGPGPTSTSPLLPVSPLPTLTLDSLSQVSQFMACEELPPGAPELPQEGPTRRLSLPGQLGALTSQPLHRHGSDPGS
Method: Briefly, Chinese hamster ovary (CHO) cells stably expressing the hERG channel were dislodged from tissue culture flasks and dispensed into PPC plates. […] During the recording, background leak currents were estimated by a 100 ms step to -80 mV from an initial holding potential of -70 mV and subtracted from the subsequent current measurement. The campaign was conducted in two phases using slight differences in recording protocol. In the first phase, the initial voltage pulse used a 100 ms step to -30 mV from a holding potential of -70 mV, a 2 s conditioning step to +25 mV, and a 2 s test step to -30 mV. During the second phase of the screen, the potential during the conditioning step was raised to +45 mV. In both phases of the campaign, a secondary voltage pulse was applied using the same parameters as the second phase initial pulse. The initial and secondary pulses were applied in the absence of compound, and upon application of 1 μM and 10 μM test concentrations. Small molecule effects on hERG current density were quantified by […].
`O=C(CN1CCN(S(=O)(=O)N2CCCCCC2)CC1)Nc1ccc(Br)cc1` was tested, and the “hERG current change (%, negative = inhibition) at 1uM” value was -3.27%. In the case of `Br.COc1ccc(C(=O)CN2CCCCC2)cc1`, the “hERG current change (%, negative = inhibition) at 1uM” value is reported as 13.9%. With `Cc1ccc(NC(=O)C(=O)NCCN2CCN(Cc3ccc([N+](=O)[O-])cc3)CC2)cc1` the “hERG current change (%, negative = inhibition) at 1uM” value was -53.3%. With `CC(=O)N1CCC2(CC1)CC(=O)c1cc(Cl)ccc1O2` the “hERG current change (%, negative = inhibition) at 1uM” value was -7.88%. In the case of `CN(c1ccc(O)cc1)c1nc(O)c(C2=c3ccccc3=NC2=O)s1`, the “hERG current change (%, negative = inhibition) at 1uM” value is reported as 8.57%. `COc1ccc(OCCN2CCN(C(=O)c3ccc(OC)cc3)CC2)cc1` was tested, and the “hERG current change (%, negative = inhibition) at 1uM” value was -90.6%. For `CCOC(=O)C1(Cc2cccc(F)c2)CCN(Cc2cn(CC)nc2C)CC1`, the “hERG current change (%, negative = inhibition) at 1uM” value was -6.14%. With `COc1ccc(C(=O)CN2CCN(S(=O)(=O)c3cccc([N+](=O)[O-])c3)CC2)cc1` the “hERG current change (%, negative = inhibition) at 1uM” value was -64.3%. With `O=[N+]([O-])c1cccc(C(=NCc2ccccc2)NO)c1` the “hERG current change (%, negative = inhibition) at 1uM” value was 15.5%. For `CCOC(=O)c1cnc2ccc(C(=O)OC)cc2c1NCCc1ccc(OC)c(OC)c1`, the “hERG current change (%, negative = inhibition) at 1uM” value was 0.861%. For `COc1cc(OC)c(OC)cc1CN1CCCC(C(=O)c2ccc3c(c2)OCO3)C1` (centres unmarked), the “hERG current change (%, negative = inhibition) at 1uM” value was -27.7%. For `COc1ccc(CNS(=O)(=O)c2ccc3c(c2)CC(C)N3C(=O)C2CC2)cc1` (centres unmarked), the “hERG current change (%, negative = inhibition) at 1uM” value was 15.1%. `CS(=O)(=O)N1CCN(C2CCN(Cc3ccccc3)CC2)CC1` was tested, and the “hERG current change (%, negative = inhibition) at 1uM” value was 7.88%. `OCCC1CN(Cc2nc3ccccc3s2)CCN1CCc1ccccc1` (centres unmarked) was tested, and the “hERG current change (%, negative = inhibition) at 1uM” value was -58.3%. For `Cc1ccc(-n2ncc3c2CC(C)(C)CC3NC(=O)c2cc[n+]([O-])cc2)cc1` (centres unmarked), the “hERG current change (%, negative = inhibition) at 1uM” value was -62.7%. In the case of `Cc1cccc2cc(C#N)c(NCCNC(=S)NCCCN3CCOCC3)nc12`, the “hERG current change (%, negative = inhibition) at 1uM” value is reported as 4.84%. In the case of `Cc1ccc(NCc2nnc(SCCN3CCCCC3)n2CC2CCCO2)c(C)c1` (centres unmarked), the “hERG current change (%, negative = inhibition) at 1uM” value is reported as -10.7%. `CCOC(=O)C1(CCc2ccccc2)CCN(CC(O)CO)CC1` (centres unmarked) was tested, and the “hERG current change (%, negative = inhibition) at 1uM” value was 1.26%. In the case of `COc1ccccc1-c1nnc2sc(-c3cc4ccccc4o3)nn12`, the “hERG current change (%, negative = inhibition) at 1uM” value is reported as -0.794%. `O=C(N/C(=C/c1cccnc1)C(=O)N1CCCCCC1)c1ccccc1` was tested, and the “hERG current change (%, negative = inhibition) at 1uM” value was 6.71%. With `CC1CCCCN1C(=O)CN1CCC(c2nc3ccc(Cl)cc3[nH]2)CC1` (centres unmarked) the “hERG current change (%, negative = inhibition) at 1uM” value was 1.51%. For `CN1CC(=O)Nc2ccc([N+](=O)[O-])cc2C1=O`, the “hERG current change (%, negative = inhibition) at 1uM” value was 17.6%. `Cc1noc(N)c1C(=O)Nc1ccc(C(C)(C)C)cc1` was tested, and the “hERG current change (%, negative = inhibition) at 1uM” value was -5.42%. For `N/C(Cc1ccccc1Sc1ccccc1)=N\O.O=C(O)/C=C\C(=O)O`, the “hERG current change (%, negative = inhibition) at 1uM” value was 4.44%. For `O=C(NCc1cccnc1)Nc1ccc(Cl)cc1`, the “hERG current change (%, negative = inhibition) at 1uM” value was -18.3%. With `Cl.Fc1ccc(CN2C3=NCCCN3c3ccccc32)cc1` the “hERG current change (%, negative = inhibition) at 1uM” value was -32.8%. For `COC(=O)c1cc(S(=O)(=O)NCC2CCN(Cc3ccc(C)cc3)CC2)c[nH]1`, the “hERG current change (%, negative = inhibition) at 1uM” value was -63%. With `Cc1oc(-c2ccccc2F)nc1CN1CCC(C(=O)NCCC2=CCCCC2)CC1` the “hERG current change (%, negative = inhibition) at 1uM” value was -51.1%. In the case of `O=S(=O)(c1ccccc1)N1CCN(C2CCN(Cc3ccccc3)CC2)CC1`, the “hERG current change (%, negative = inhibition) at 1uM” value is reported as -64.1%. `CC(C)OCCCNC(=O)c1c(N)n(CC2CCCO2)c2nc3ccccc3nc12` (centres unmarked) was tested, and the “hERG current change (%, negative = inhibition) at 1uM” value was 6.34%. `O=C(O)C(=O)O.O=[N+]([O-])c1ccc(S(=O)(=O)N2CCN(Cc3ccco3)CC2)cc1` was tested, and the “hERG current change (%, negative = inhibition) at 1uM” value was 18.9%. In the case of `O=C(NCCCN1CCOCC1)c1ccc(N2CCCC2)c([N+](=O)[O-])c1`, the “hERG current change (%, negative = inhibition) at 1uM” value is reported as 4.41%. With `Cc1ccc(C)c(OCC(O)CN2CCc3ccccc3C2)c1C.Cl` (centres unmarked) the “hERG current change (%, negative = inhibition) at 1uM” value was -56.1%. `Cc1ccc2c(Cn3ccnc3)cc(=O)oc2c1C` was tested, and the “hERG current change (%, negative = inhibition) at 1uM” value was 15.6%. With `O=C(N/C(=C\c1ccccc1)C(=O)N1CCCCCC1)c1ccccc1` the “hERG current change (%, negative = inhibition) at 1uM” value was 21.1%. With `Cc1cccn2c(=O)c3cc(C(=O)NCc4ccco4)c(=N)n(CCOCCO)c3nc12` the “hERG current change (%, negative = inhibition) at 1uM” value was -63.3%. In the case of `CN(CC1CCCN(CCc2ccc(Cl)cc2)C1)C(=O)c1ccoc1` (centres unmarked), the “hERG current change (%, negative = inhibition) at 1uM” value is reported as -85.3%. With `COc1cccc(NC(=O)C(Sc2nc3ccccc3c(=O)n2CC(C)C)c2ccccc2)c1` (centres unmarked) the “hERG current change (%, negative = inhibition) at 1uM” value was 6.46%. In the case of `CC(NCC(=O)Nc1ccccc1C(=O)NC1CC1)c1ccc(S(C)(=O)=O)cc1` (centres unmarked), the “hERG current change (%, negative = inhibition) at 1uM” value is reported as 10.9%. With `CCOc1ccc2nc(N3CCC(C(=O)N4CCN(C5CCCCC5)CC4)CC3)sc2c1` the “hERG current change (%, negative = inhibition) at 1uM” value was -8.64%. With `COc1ccc(N/C=C/C(=O)c2ccccc2)cc1` the “hERG current change (%, negative = inhibition) at 1uM” value was 11%. `CCC(C)C(=O)N[C@@H](c1ccccc1)[C@@H](O)C(=O)O[C@H]1C[C@@]2(O)[C@@H](OC(=O)c3ccccc3)C3[C@](C)(C(=O)[C@H](OC(C)=O)C(=C1C)C2(C)C)[C@@H](O)C[C@H]1OC[C@@]31OC(C)=O` (some centres unmarked) was tested, and the “hERG current change (%, negative = inhibition) at 1uM” value was 7.34%. In the case of `Cc1cc(C(=O)NC2CCCc3c2cnn3-c2ccc(C)c(C)c2)no1` (centres unmarked), the “hERG current change (%, negative = inhibition) at 1uM” value is reported as 1.86%. With `COc1cccc(CN2CCCC(C(=O)c3ccc4c(c3)OCO4)C2)c1O` (centres unmarked) the “hERG current change (%, negative = inhibition) at 1uM” value was -44.6%. `COC(=O)c1ccccc1C(=O)N(Cc1cccnc1)CC1CCCN(C2CCCCC2)C1` (centres unmarked) was tested, and the “hERG current change (%, negative = inhibition) at 1uM” value was -7.49%. For `CCCCOc1ccc(Cc2c(COCC)[nH]c(=S)[nH]c2=O)cc1`, the “hERG current change (%, negative = inhibition) at 1uM” value was 13%. `CCOC(=O)c1nn(-c2ccccc2C)c2nc(CC(C)C)c(C#N)c(=O)n12` was tested, and the “hERG current change (%, negative = inhibition) at 1uM” value was 15.8%. `Cc1ccc2nc(N(CCCN(C)C)C(=O)c3ccco3)sc2c1.Cl` was tested, and the “hERG current change (%, negative = inhibition) at 1uM” value was -9.63%. `CNC(=S)N1CCN(c2ccc([N+](=O)[O-])cc2)CC1` was tested, and the “hERG current change (%, negative = inhibition) at 1uM” value was -40.5%. For `Cc1ccc(NC(=O)COc2ccc3oc4c(c3c2)CCCC4)nc1`, the “hERG current change (%, negative = inhibition) at 1uM” value was 2.88%. In the case of `O=C(CSC(=S)N1CCCCC1)c1c(F)cccc1F`, the “hERG current change (%, negative = inhibition) at 1uM” value is reported as 21.7%. For `CN1C(=O)C(Cc2cccs2)C(=O)N(C)C1=O`, the “hERG current change (%, negative = inhibition) at 1uM” value was 15.2%. For `O=C1CC2(CCN(C(=O)C3CC(=O)N(c4ccc(F)cc4)C3)CC2)Oc2ccccc21` (centres unmarked), the “hERG current change (%, negative = inhibition) at 1uM” value was -73.6%.
